# HT1080 IDH1KD tx = kills HT-1080 cells with IDH1 knockdown | Potency, µM (doses to about 46.1 µM), inactives show top-dose activity, negative = toxicity, most hits filed as cytotoxic | 360,000 tested, 2% active | HT-1080 IDH1 knockdown viability, ATP luminescence, 48 h;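 further: potency means the concentration at half of the fitted maximal effect; 0% = DMSO wells and -100% = cell-free medium wells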
#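 Using the IDH1-knockdown HT-1080 line run in the same batch and compound series as the NT line, viability after 48 h at 37 °C was determined by CellTiter-Glo luminescence and expressed as % activity.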
# HT1080NT lethal = kills 2HG-producing HT-1080-NT fibrosarcoma cells; Potency, µM (series often up to 46.1 µM), for inactives: at the highest dose activity, negative = less viability, usual class: cytotoxic; HT-1080-NT fibrosarcoma viability, CellTiter-Glo ATP luminescence, 48 h; 360,000 tested, 1.6% active;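 further: NT is the 2HG producing partner of a matched IDH1 knockdown line; potency means the concentration at half of the fitted maximal effect; 0% = DMSO-treated cells and -100% = media-only wells without cells; nearly all actives have a fitted effect of over 55% in size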
#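 A 48-hour cytotoxicity screen used HT-1080-NT cells plated 2 hours before compound delivery. ATP-based CellTiter-Glo luminescence measured viability, normalized to DMSO and no-cell controls.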
# DT40 TDP1 no CPT = qHTS for Inhibitors of human tyrosyl-DNA phosphodiesterase 1 (TDP1): qHTS in cells in absence of CPT | 420,000 tested, 15% active | DT40 Tdp1-/- hTDP1 cells, no CPT, ATP luminescence, 48 h | Potency, µM (titrated, usually from 46.2 µM), for inactives: at the highest dose activity change, negative = growth inhibition, actives largely listed as inhibitors | AID 686978, 2013; further: potency means the concentration at half of the fitted maximal effect; nearly all actives have a fitted effect of over 55% in size
#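 Readout: luminescence from CellTiter-Glo after 30 min in the dark at RT. Cells: DT40 Tdp1-/- with stable hTDP1, 400/well. Exposure: compounds alone, ≥48 hr, 37 °C.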
# IL1B secr inh = blocks inflammasome-driven IL-1 beta release | activity change, % at 57.5 µM | 360,000 tested, 4.7% active | THP-1 LPS/ATP IL-1B secretion, AlphaLISA, 16 h; active compounds read low; in the data active means activity change below about -50%; inconclusive means mostly about -30% to -49%
#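 Secreted IL-1B measured by AlphaLISA bead assay after 16 h compound exposure of THP-1 cells; compounds (final up to 57.5 uM) added 1 h before LPS (250 ng/mL) and ATP (1.25 mM) stimulation; lower signal means less secretion.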
# DT40 TDP1 CPT = DT40-hTDP1 cell growth loss with CPT. 420,000 tested, 12% active. chicken DT40 Tdp1-/-;hTDP1 cells + 20 nM CPT, ATP luminescence, 48 h. Potency, µM (series often up to 46.2 µM), for the others: top-dose activity change, negative = growth inhibition, hits mostly inhibitors; further: potency means the concentration at half of the fitted maximal effect; nearly all actives have a fitted effect of over 55% in size
#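 Cell growth measured by CellTiter-Glo luminescence after a minimum 48 h, 37 C compound exposure with 20 nM CPT in Tdp1-knockout DT40 cells stably expressing hTDP1, seeded 400/well; qHTS titration format.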
# Starred values were filed as active, the others as inactive; ? = inconclusive; / = not tested or not shown; ! = not confirmed by another sample; [ ] = another dose, or the depositor's remark. Hits are enriched below; roughly 19% of the tested compounds scored in any of these assays. Unless noted, the call rests on the fitted dose curve; in most records, active means well fitted curve in the direction sought with a large enough effect; inconclusive means small, poorly fitted or top-dose-only effect, or another doubt; inactive means no such curve, though single readings can be large; an effect the other way counts as inactive or inconclusive. Unless noted, on the % scale 0 is the no-effect control and ±100 the full control effect.
SMILES,HT1080 IDH1KD tx,HT1080NT lethal,DT40 TDP1 no CPT,IL1B secr inh,DT40 TDP1 CPT
Cc1nn(-c2ccccc2)c(C)c1-c1nnc(-c2c(C)nn(-c3ccccc3)c2C)o1,0%,-3%,18µM*,3,?
COc1ccc(OC)c(NC(=O)CC2C(=O)NCCN2C(=O)c2ccccc2)c1 (stereo not given),10%,2%,-23%,21,0%
O=C(COc1ccc2ccc(=O)oc2c1)Nc1cccc(S(=O)(=O)N2CCCCC2)c1,4%,1%,12µM*,18,?
CCCOc1ccccc1C1C(C(=O)Nc2ccccc2)=C(C)Nc2nnnn21 (stereo not given),/,/,-22%,/,-17%
Cc1ccc(NC(=O)Cn2cc(S(=O)(=O)N3CCC(C)CC3)c3ccccc3c2=O)c(Br)c1,/,/,-23%,/,-22%
CCN(/C=N/c1sc2c(c1C#N)CCCCC2)CC,4%,2%,21µM*,-13,?
O=C(COC(=O)CCc1ccccc1)NC1CCS(=O)(=O)C1 (stereo not given),2%,0%,-2%,-4,4%
COc1ccc(NC(=O)c2cc(-c3cc(Cl)ccc3C)n[nH]2)cn1,?,-26%,?,-16,23µM*
CCN1C(=O)C(O)(CC(=O)/C=C/C=C/c2ccccc2)c2ccccc21 (stereo not given),-1%,3%,?,?,23µM*
CCCCn1nnnc1C1(C)CCC(=O)N1Cc1ccc(C)cc1 (stereo not given),14%,27%,-9%,16,5%
O=C(Nc1ccc2c(c1)CCO2)Nc1nnc([C@H]2C[C@H](O)[C@@H](CO)O2)s1,?,28%,5%,25,-20%
c1ccc2c(c1)oc1c(-c3cccc4nccn34)cccc12,?,?,?,12,13µM*
COc1ccc(N(C(=O)c2snc(C(N)=O)c2N)C(C(=O)NC2CCCC2)c2ccco2)cc1 (stereo not given),-9%,-4%,?,-15,3%
Brc1ccc(C2=NC(Cc3ccccc3)CO2)cc1 (stereo not given),0%,-11%,-10%,-1,7%
Cc1ccc(N=C2NC(=O)/C(=C/c3cccn3C)S2)cc1,10µM*,-29%,4.6µM*,41,6.5µM*
COc1ccc(NC(=O)N2CCN(c3cccc(C(F)(F)F)c3)CC2)cc1OC,-4%,-1%,12µM*,0,?
COc1cc(C(=O)OCCCN(C)C)cc(OC)c1OC,17%,25%,-15%,-7,21%
CCCNS(=O)(=O)c1cc(Br)cc2c1N(C(=O)CC)CC2,13%,15%,-13%,2,-12%
COc1ccc(NC(=O)CSc2ccc3nc(-c4ccccc4)cn3n2)cc1OC,/,/,-22%,/,-21%
COc1cc(C)ccc1OCCSc1nc2ccc(NC(=O)c3ccco3)cc2s1,/,/,10µM*,/,23µM*
CC(=O)c1ccc(-c2ccc([C@H]3[C@@H]4C=CCC[C@@]4(C)C(=O)N3Cc3ccccc3)c(F)c2)cc1,?,?,16µM*,-7,21µM*
CN(C)S(=O)(=O)c1ccc(N2CCCC2)c(C(=O)N2CCN(S(=O)(=O)c3ccc(F)c(F)c3)CC2)c1,-1%,-1%,-19%,9,-29%
CSCCC(C)N1CCC(Oc2ccc(C(=O)NCc3ccccn3)cc2)CC1 (stereo not given),-1%,2%,-5%,6,-20%
CCc1nn(C(C)C(=O)NC(C)CCc2ccco2)c(=O)c2cc3occc3n12 (stereo not given),0%,-1%,-24%,1,?
CN(CCOc1ccccc1)C(=O)c1cc(S(=O)(=O)N2CCOCC2)ccc1Cl,-2%,-3%,?,-5,-18%
SMILES,HT1080 IDH1KD tx,HT1080NT lethal,DT40 TDP1 no CPT,IL1B secr inh,DT40 TDP1 CPT
C=CCn1c(SCC(=O)Nc2ccccc2C)nc2sc(C)c(C)c2c1=O,-21%,-3%,?,6,-26%
COc1ccc(CCNC(=O)c2cnn(-c3nccc(-c4ccco4)n3)c2C)cc1,/,/,-21%,/,18%[9.04 µM]
CC(C)Nc1nc(NCCO)nc2ccccc12,1%,7%,?,88,0%
O=C(c1cnn(-c2ccccc2)c1-n1cccc1)N1CCN(C2CCCCC2)CC1,13%,15%,?,25,-1%
O=C(Nc1ccc2nc(SCCOc3ccccc3)sc2c1)c1cccs1,/,/,21µM*,/,?
Cc1ccc(N(CC(=O)N2CCN(c3cc(Cl)ccc3C)CC2)S(=O)(=O)c2c(C)noc2C)cc1,/,/,9.2µM*,/,21µM*
O=C(CCNS(=O)(=O)c1ccc2c(c1)CCN2C(=O)C1CC1)N1CCN(c2ccccc2F)CC1,/,/,12µM*,/,13µM*
COc1cc(-c2noc(-c3ccc(N(C)C)c([N+](=O)[O-])c3)n2)cc(OC)c1OC,/,/,26µM*,/,21µM*
COc1ccccc1C(=O)CC1(O)C(=O)N(CC(N)=O)c2ccccc21 (stereo not given),/,/,12%,/,-2%
COc1ccc(OCCOC(=O)CNC(=O)c2ccc(Cl)cc2Cl)cc1,-1%,-4%,-4%,8,-18%
Cc1cc(=O)oc2cc(OCC(=O)NCc3ccccn3)ccc12,-6%,-1%,3%,3,-1%
O=C(COC(=O)c1ccc(=O)[nH]c1)Nc1cccc(S(=O)(=O)N2CCOCC2)c1,-2%,-1%,-4%,1,-10%
COc1ccccc1CNC(=O)C1CCN(c2ncnc3c2nc2n3CCCCC2)CC1,-14%,-3%,23µM*!,-10,?
Cc1cccc(C)c1Nc1sc(C(=O)c2ccccc2)c(N)c1C(=O)Nc1ccc(F)cc1,/,/,21µM*,/,?
COc1ccccc1/C=C/C(=O)Nc1cccc(S(=O)(=O)N2CCOCC2)c1,7%,6%,?,-23,?
Cc1cccc(NNC(=O)C2CCC2)c1,7.3µM*,7.3µM*,0%,7,5%
CCN(CCc1ccccc1)c1ccc2c(c1)C1CC2CCN1Cc1ccccc1 (stereo not given),-14%,-16%,5.8µM*,35,6.5µM*
O=C(NCCC1=CCCCC1)C(=O)NCC1OCCCN1S(=O)(=O)c1ccccc1 (stereo not given),3%,3%,?,13,-25%
Fc1ccc(Nc2nc(SCc3ccc(Cl)cc3)nc3ccccc23)cc1,/,/,-102%,/,?
S=C(Nc1ccc(Br)cc1)NC1CCCC1,-9%,-10%,21µM*,-62*,?
CCC(C)[C@H]1CN=C(N)N1CCc1cc(C(F)(F)F)cc(C(F)(F)F)c1 (stereo not given in full),1%,-2%,4.6µM*,?,3.3µM*
CCC1(C2CCN(Cc3c(C)[nH]c4ccccc34)CC2)NC(=O)N(Cc2ccc3c(c2)OCO3)C1=O (stereo not given),/,/,16µM*,/,23µM*
CC1CCCCN1Cc1nc2c(c(=O)n(C)c(=O)n2C)n1Cc1c(F)cccc1Cl (stereo not given),13%,19%,10µM*,-3,7.3µM*

# Source: PubChem BioAssay (National Center for Advancing Translational Sciences (NCATS))
